Reference: PubChem BioAssay
Active and inactive are the calls of the source.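 How the source made its calls: active means inhibition above the hit cutoff set in the earlier primary screen (cut at about 27% in these data); inactive means the rest.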

Molecular target: Protein phosphatase methylesterase 1 (Homo sapiens) (UniProt Q9Y570)
Assay: PME-1 inhibitor activity retest, confirmation, biochemical, fluorescence polarization, FP-Rh probe, triplicate (AID 2171);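 further: 0% = enzyme with DMSO and 100% = wells lacking PME-1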
Details: recombinant PME-1, FP-Rh probe fluorescence polarization; at 5.9 µM; hits give high values

Protein phosphatase methylesterase 1 (Homo sapiens), sequence (Q9Y570 whole entry, looked up): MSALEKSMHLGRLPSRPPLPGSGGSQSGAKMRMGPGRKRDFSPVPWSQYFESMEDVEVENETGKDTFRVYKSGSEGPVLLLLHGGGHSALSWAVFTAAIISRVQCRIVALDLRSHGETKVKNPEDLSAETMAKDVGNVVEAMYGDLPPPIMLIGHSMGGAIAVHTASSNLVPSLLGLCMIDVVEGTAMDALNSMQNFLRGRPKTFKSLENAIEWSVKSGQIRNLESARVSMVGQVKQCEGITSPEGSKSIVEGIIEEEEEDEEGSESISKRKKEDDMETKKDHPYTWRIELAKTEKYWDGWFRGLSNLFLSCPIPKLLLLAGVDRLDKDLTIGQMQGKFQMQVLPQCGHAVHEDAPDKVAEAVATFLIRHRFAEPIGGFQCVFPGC

Q: Which inhibition does the source give for `COc1ccc(/C=N/NC(=O)c2cc3cc(OC)c(OC)cc3[nH]2)cc1` here?
A: 8.04% (inactive)

Q: With `O=C(NNc1nc2c(F)cccc2s1)c1cc(=O)c2ccccc2o1` as the compound, how does the inhibition read?
A: 58.6% (active)

Q: With `O=c1ccc2cc3c([nH]c4ccc(Br)cc43)oc-2c1O` as the compound, how does the inhibition read?
A: -63.1% (inactive)

Q: With `COc1ccc2c(c1)cc(C(=O)N/N=C/c1c(O)c(C(=O)O)cc3ccccc13)n2C` as the compound, how does the inhibition read?
A: 30% (active)

Q: How did the inhibition turn out when `NNc1nc2cc3c(cc2s1)OCCO3` was run?
A: 8.82% (inactive)

Q: How did the inhibition turn out when `CCOc1cc(CNc2ccc(O)cc2)ccc1OCc1ccc(Cl)cc1Cl` was run?
A: 13.2% (inactive)

Q: With `CCc1ccc(S(=O)(=O)/N=C2\C=C(Nc3ccc(C(=O)O)cc3)C(=O)c3ccccc32)cc1` as the compound, how does the inhibition read?
A: 33.3% (active)

Q: For `COC(=O)c1ccccc1C(=O)c1ccc2c(c1)NC(=O)CO2`, which inhibition is on record?
A: 7.04% (inactive)

Q: Which inhibition does the source give for `Cn1nc(-c2ccc(Cl)cc2)nc2c(=O)n(C)c(=O)nc1-2` here?
A: 44.8% (active)

Q: How did the inhibition turn out when `CCCOc1ccc(C2Nc3cccc4cccc(c34)N2)cc1` was run?
A: 38.3% (active)

Q: Which inhibition does the source give for `CC1=NN(c2ccccc2)C(=O)/C1=C/c1c(O)n(-c2ccc(F)cc2)[nH]c1=O` here?
A: 52.1% (active)

Q: `Nc1c(Cl)cc(-c2[nH]c3cc(C(=O)NCCO)ccc3c(=O)c2O)cc1Cl` was tested. Which inhibition did it give?
A: -9.64% (inactive)

Q: `N=C1CCC(=N)c2c1c(O)c1ccccc1c2O` was tested. Which inhibition did it give?
A: 21.1% (inactive)

Q: How did the inhibition turn out when `Cc1ccc(S(=O)(=O)N2CCOCC2)cc1NC(=O)COC(=O)c1ccccc1OCc1c(C)noc1C` was run?
A: 16.8% (inactive)

Q: With `O=C(N/N=C/c1c(Cl)[nH]c2ccccc12)c1ccc2c(c1)OCCO2` as the compound, how does the inhibition read?
A: 20.6% (inactive)
